The text below walks through data of PubChem BioAssay AID2284371 (EPA ToxCast).

Each structure is given as a SMILES string. Results filed as inconclusive are left out. Activity calls are given as the source filed them. How the source made its calls: active means hit-call score of the fitted dose curve at least 0.9, where 1 is the maximum; inconclusive means response in the unintended direction; inactive means score below 0.9.

The nature of the test: ATG_M_61_EcoTox2: Attagene TRANS-FACTORIAL EcoTox-2 HepG2 Assay for M61 Transcription Factor (Internal Marker). Here is the method: ATG_EcoTox2 is a cell-based, multiplexed assay created by modifying the existing Attagene TRANS-FACTORIAL system to include a panel of nuclear receptors from some or all the following species: human (Homo sapiens), african clawed frog (Xenopus laevis), rainbow trout (Oncorhynchus mykiss), japanese medaka (Oryzias latipes), and zebrafish (Danio rerio). The ECOTOX2-FACTORIAL format uses HepG2, a human liver cell line, with measurements taken at 24 hours after chemical dosing in a 24-well plate. ATG_M_61_EcoTox2 is one of 29 assay components calculated in the ATG_EcoTox2 assay. It is designed to make measurements of mRNA induction, a form of inducible reporter, as detected with fluorescence intensity signals by Reverse transcription polymerase chain reaction (RT-PCR) and Capillary electrophoresis technology.The assay endpoint ATG_M_61_EcoTox2 was analyzed in the positive analysis fitting direction relative to DMSO as the negative control and baseline of activity. Using a type of inducible reporter, measures of mRNA for gain-of-signal activity can be used to understand the background control at the transcription factor-level as they relate to the gene. Furthermore, this assay endpoint can be referred to as a secondary readout, because this assay has produced multiple assay endpoints where this one serves a background control function. To generalize the intended target to other relatable targets, this assay endpoint is annotated to the background measurement intended target family, where the subfamily is internal marker.
Human liver HepG2 cells are transiently transfected with multiple reporter transcription units (MRTUs) in 6-well plates using FuGene 6 reagent (Roche; 3 ml FuGene/1 mg DNA). The MRTU constructs are regulated by a cis-regulating element (promoter). Each RTU expresses a GAL4-UAS that regulates the transcription of a nearby target reporter gene sequence. A major difference between the CIS and TRANS system is that in CIS activities of endogenous TFs are measured, whereas the TRANS assay evaluates changes in activities of exogenous, chimeric NR-Gal4 proteins. […] At the end of 24 hour incubation, total RNA was isolated using TriZol reagent (Invitrogen). The isolated RNA is then reverse-transcribed using oligo(dT) primer and Mo-MLV reverse transcriptase (Invitrogen) with DNAse I (Ambion) treatment for 30 min. The one-tenth of the produced cDNA was amplified by PCR using Taq DNA polymerase (Invitrogen) and two reporter sequence-specific primers. The PCR products were fluorescently labeled by primer extension with 6-arboxyfluorescein (6-FAM) 5'-labeled reporter sequence-specific primer (2 min at 95 C, 20 s at 68 C and 10 min at 72 C) and these products were digested with 5U of HpaI (New England Biolabs) for 2h at 37 C. The fragments were purified using Qiaquick PCR columns (Qiagen), analyzed on an ABI 3130xL genetic analyzer (Applied Biosystems) with peak positions identified by using a set of X-rhodamine (ROX)-labeled MapMarker1000 molecular weight standards (BioVentures). The raw capillary electrophoresis data was processed using Attagraph software (Attagene).
Turning to `CC(C)(Oc1ccc(CCNC(=O)c2ccc(Cl)cc2)cc1)C(=O)O`, the molecule was called inactive.

`C=C(c1ccc(C(=O)O)cc1)c1cc2c(cc1C)C(C)(C)CCC2(C)C`: the result was inactive.

For `Cc1nc(-c2ccc(C(F)(F)F)cc2)sc1C(=O)NCc1ccc(OC(C)(C)C(=O)O)cc1`, the result was inactive.

For the molecule `CC(c1cc2ccccc2s1)N(O)C(N)=O` (stereo unspecified), the molecule was classed as inactive.

In the case of `C[C@]12C=CC(=O)C=C1CC[C@@H]1[C@@H]2C(=O)C[C@@]2(C)[C@H]1CC[C@]2(O)C(=O)CO`, the molecule was called inactive.

Regarding `CN(CCOc1ccc(CC2SC(=O)NC2=O)cc1)c1ccccn1` (stereo unspecified), the molecule was called inactive.

Take `CC(C)OC(=O)C(C)(C)Oc1ccc(C(=O)c2ccc(Cl)cc2)cc1`: the call was inactive.

As to `CC(C)(Oc1ccc(Cl)cc1)C(=O)O`, the molecule was called inactive.

For the molecule `CC(C)(Oc1ccc(C2CC2(Cl)Cl)cc1)C(=O)O` (stereo unspecified), the call was inactive.

On to `Cc1c(C)c2c(c(C)c1O)CCC(C)(COc1ccc(CC3SC(=O)NC3=O)cc1)O2` (stereo unspecified), for which the molecule was called inactive.

As for `Cc1cccc(Nc2cc(Cl)nc(SCC(=O)O)n2)c1C`, the call was inactive.
